PubChem BioAssay (EPA / NIEHS)
Records with an inconclusive call do not appear. More than one record can exist for a structure, and the calls need not agree. Active and inactive are the calls of the source. Rule for the calls, unless noted: active = hit-call score of the fitted dose curve at least 0.9, where 1 is the maximum; inactive = score below 0.9.

Assays:
[1] = APR_HepG2_CellCycleArrest_24hr: Apredica 24-hour HepG2 Assay for Cell Cycle Arrest (AID 2282905); conditions: imaging, actives raise or lower the signal;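 note: cell cycle arrest scored as ratio of 2N to 4N nuclear DNA content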
Summary of the method: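 After 24 h exposure at 0.39–200 uM in 0.5% DMSO, fixed cells received Hoechst 33342 staining. Imaging quantified per-nucleus DNA content; gain or loss fitted against DMSO controls.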

[2] = APR_HepG2_NuclearSize_24hr: Apredica 24-hour HepG2 Assay for Nuclear Size (AID 2282907); conditions: high-content imaging, actives raise or lower the signal
Summary of the method: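 Nuclear size from Hoechst 33342-stained, formaldehyde-fixed HepG2 nuclei imaged by high-content microscopy, after 24 h dosing at ten concentrations from 0.39 to 200 uM in 0.5% DMSO; gain or loss relative to DMSO baseline.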

[3] = APR_HepG2_CellLoss_24hr: Apredica 24-hour HepG2 Assay for Cell Loss (AID 2282908); conditions: high-content imaging;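 for AC50: fit in both directions so a hit may be cell loss or gain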
Summary of the method: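 Nuclei stained with Hoechst 33342 after formaldehyde fixation (3.7%) were imaged at 20x to count cells. Exposure lasted 24 hr, at ten concentrations from 0.39 to 200 uM in duplicate, with 0.5% v/v DMSO. Fit bidirectional, relative to DMSO.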

[4] = APR_HepG2_MicrotubuleCSK_24hr: Apredica 24-hour HepG2 Assay for Microtubule CSK Stabilty (AID 2282909); conditions: HepG2 microtubule cytoskeleton imaging, actives raise or lower the signal
Summary of the method: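 Fixed HepG2 cells were stained for alpha-tubulin and imaged after 24 hr exposure to ten concentrations spanning 0.39–200 uM in 0.5% DMSO. Signal change was fitted in both directions relative to DMSO; taxol was the positive control.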

[5] = APR_HepG2_MitoMembPot_24hr: Apredica 24-hour HepG2 Assay for Mitochondrial Membrane Potential (AID 2282911); conditions: imaging, actives raise or lower the signal
Summary of the method: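 HepG2 cells exposed 24 h to 0.39–200 uM compounds in duplicate, 0.5% v/v DMSO final. MitoTracker Red CMXRos 250 nM loaded 30 min before formaldehyde fixation; high-content imaging at 20x, bidirectional fit versus DMSO.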

[6] = APR_HepG2_MitoMass_24hr: Apredica 24-hour HepG2 Assay for Mitochondrial Mass (AID 2282912); conditions: high-content imaging, actives raise or lower the signal
Summary of the method: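 Endpoint is MitoTracker Red CMXRos (250 nM, 30 min, pre-fixation) intensity from 20x high-content imaging, nuclei located by Hoechst. Human HepG2 cells received ten concentrations from 0.39 to 200 uM in 0.5% DMSO for 24 hr, duplicate wells. Bidirectional fit relative to DMSO.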

[7] = APR_HepG2_p53Act_24hr: Apredica 24-hour HepG2 Assay for p53 Activation (AID 2282913); conditions: high-content imaging, actives raise or lower the signal;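 note: p53 protein immunofluorescence averaged per cell in HepG2 with Hoechst nuclei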
Summary of the method: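 HepG2 cells exposed 24 h to compounds at 0.39–200 uM in duplicate, 0.5% v/v DMSO final; fixed, permeabilized, stained with anti-p53 antibody and Hoechst 33342; fluorescence imaging; bidirectional curve fit versus DMSO.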

[8] = APR_HepG2_CellCycleArrest_72hr: Apredica 72-hour HepG2 Assay for Cell Cycle Arrest (AID 2282914); conditions: high-content imaging, actives raise or lower the signal
Summary of the method: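 HepG2 cells exposed 72 h in duplicate to 0.39–200 uM compound, 0.5% DMSO final. Formaldehyde-fixed, Hoechst 33342-stained nuclei imaged at 20x, six fields per well; DNA content per valid cell quantified by cell-cycle image analysis, bidirectional fit versus DMSO.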

[9] = APR_HepG2_CellLoss_72hr: Apredica 72-hour HepG2 Assay for Cell Loss (AID 2282915); conditions: high-content imaging
Summary of the method: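 HepG2 cells were exposed for 72 hr to compounds at 0.39–200 uM (ten concentrations, duplicate) in 0.5% v/v final DMSO. Nuclei were stained with Hoechst 33342 after 3.7% formaldehyde fixation, imaged at 20x, and counted; fits bidirectional versus DMSO.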

[10] = APR_HepG2_P-H2AX_72hr: Apredica 72-hour HepG2 Assay for H2AX Phosphorylation (AID 2282916); conditions: imaging, actives raise or lower the signal;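 note: phospho-histone H2A.x immunostain intensity per cell marking DNA damage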
Summary of the method: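 Phospho-histone H2A.x immunofluorescence, multiplexed with Hoechst and c-Jun, quantified by high-content imaging. Compounds applied to HepG2 for 72 h across ten concentrations (0.39–200 uM, 0.5% DMSO), in duplicate; DMSO baseline.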

[11] = APR_HepG2_MitoMembPot_72hr: Apredica 72-hour HepG2 Assay for Mitochondrial Membrane Potential (AID 2282917); conditions: imaging, actives raise or lower the signal
Summary of the method: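 HepG2 cells exposed 72 h to compounds at 0.39–200 uM (0.5% v/v DMSO, duplicates); MitoTracker Red CMXRos 250 nM loaded 30 min before 3.7% formaldehyde fixation, imaged by HCS fluorescence. Bidirectional fit versus DMSO.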

[12] = APR_HepG2_MitoticArrest_72hr: Apredica 72-hour HepG2 Assay for Mitotic Arrest (AID 2282918); conditions: high-content imaging, actives raise or lower the signal
Summary of the method: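 HepG2 cells treated 72 h at 0.39–200 uM, 0.5% DMSO final; formaldehyde-fixed, stained with Hoechst 33342 and phospho-histone H3 antibody, imaged by high-content fluorescence; bidirectional fit versus DMSO.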

[13] = APR_HepG2_MicrotubuleCSK_72hr: Apredica 72-hour HepG2 Assay for Microtubule CSK Stabilty (AID 2282919); conditions: HepG2 microtubule cytoskeleton, high-content imaging, actives raise or lower the signal
Summary of the method: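 Ten-point dosing (0.39–200 uM, 0.5% DMSO) of HepG2 for 72 hr, with taxol as the cytoskeletal positive control. The cells were formaldehyde-fixed and then stained with alpha-tubulin/Cy5 and Hoechst. Imaging at 20x used a −2 um Z offset for tubulin.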

[14] = APR_HepG2_P-H2AX_24hr: Apredica 24-hour HepG2 Assay for H2AX Phosphorylation (AID 2282920); conditions: high-content imaging, actives raise or lower the signal
Summary of the method: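 HepG2 cells dosed 24 h at 0.39–200 uM (10 points, duplicate, 0.5% DMSO final). Formaldehyde-fixed and permeabilized, then immunostained for phospho-H2A.x with Hoechst. Fluorescence quantified by high-content imaging, fitted bidirectionally versus DMSO.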

[15] = APR_HepG2_StressKinase_72hr: Apredica 72-hour HepG2 Assay for Stress Kinase (AID 2282921); conditions: HepG2 stress kinase (phospho-c-Jun) imaging, actives raise or lower the signal
Summary of the method: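 Stress kinase signal is phospho-c-Jun immunofluorescence (1:500 primary, Cy3 secondary) in fixed, permeabilized human HepG2 cells imaged at 20x. Exposure lasted 72 hr over ten concentrations from 0.39 to 200 uM, 0.5% DMSO, in duplicate. Bidirectional fit versus DMSO.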

[16] = APR_HepG2_StressKinase_24hr: Apredica 24-hour HepG2 Assay for Stress Kinase (AID 2282922); conditions: HepG2 stress kinase (phospho-c-Jun) imaging, actives raise or lower the signal
Summary of the method: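 After 24 hr compound treatment (up to 200 uM, final DMSO 0.5% v/v), HepG2 cells are fixed and multiplex-labeled; phospho-c-Jun intensity is captured by high-content fluorescence imaging and analyzed relative to DMSO.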

[17] = APR_HepG2_p53Act_72hr: Apredica 72-hour HepG2 Assay for p53 Activation (AID 2282923); conditions: high-content imaging, actives raise or lower the signal;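 note: average cellular p53 protein immunofluorescence intensity in HepG2 cells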
Summary of the method: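 After 72 h with compound (ten points, 0.39 to 200 uM, final DMSO 0.5% v/v), fixed HepG2 cells were labelled with sheep anti-p53 and Hoechst 33342 and imaged; gain or loss versus DMSO scored.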

[18] = APR_HepG2_MitoMass_72hr: Apredica 72-hour HepG2 Assay for Mitochondrial Mass (AID 2282924); conditions: high-content imaging, actives raise or lower the signal;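 note: MitoTracker Red CMXRos stain intensity per cell imaged as mitochondrial mass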
Summary of the method: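 Steps: treat HepG2 72 hr (0.39–200 uM, duplicate wells); load MitoTracker Red CMXRos, 250 nM, 30 min; fix with 3.7% formaldehyde, permeabilise with 0.5% Triton X-100; capture images, nuclei via Hoechst 33342; fit bidirectionally against DMSO.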

[19] = APR_HepG2_NuclearSize_72hr: Apredica 72-hour HepG2 Assay for Nuclear Size (AID 2282925); conditions: high-content imaging, actives raise or lower the signal
Summary of the method: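 Compounds (0.39–200 uM, final DMSO 0.5%) were applied to HepG2 for 72 hr. Cells were then formaldehyde-fixed, permeabilized and labelled with Hoechst 33342. Nuclear diameter was quantified from six images per well.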

[20] = ACEA_ER_80hr: ACEA Biosciences xCELLigence Real-Time Cell Analysis on Estrogen Receptor Agonism for Proliferation (AID 2282667; active = hit-call score of the fitted dose curve at least 0.9, where 1 is the maximum); conditions: T47D proliferation, impedance (xCELLigence), 80 h
Summary of the method: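 T-47D cells monitored by electrical impedance (xCELLigence) with compound present throughout; 80 h timepoint, positive-direction fitting versus DMSO. Eight-point 1:4 dilutions from 100 uM final, duplicate plates.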

Measured: AC50

CC(C)(OO)c1ccccc1
inactive: [6] | [11] | [13] | [16] | [18] | [19]
active: [1] 78.4 µM | [2] 65.1 µM | [3] 72.2 µM | [4] 75.3 µM | [5] 96.2 µM | [7] 65.8 µM | [8] 88.8 µM | [9] 59.9 µM | [10] 56.7 µM | [12] 59.4 µM | [14] 69.3 µM | [15] 49.4 µM | [17] 45.7 µM

CC(C)(C)c1cc(O)ccc1O
active: [3] 125 µM | [5] 114 µM | [6] 151 µM | [9] 144 µM | [18] 108 µM | [19] 110 µM
not listed: [20]
inactive: all other assays above

O=C/C=C/c1ccccc1
inactive: [20]

CCC(C)(C)c1ccc(O)c(C(C)(C)CC)c1
active: [1] 28.1 µM | [2] 39.1 µM | [3] 40.5 µM | [5] 29.7 µM | [7] 32.1 µM | [8] 13.9 µM | [9] 37.4 µM | [12] 59.4 µM | [14] 39.3 µM | [17] 29.7 µM | [18] 82.5 µM
inactive: [4] | [6] | [10] | [11] | [13] | [15] | [16] | [19]

O=C(O)C(F)(F)C(F)(F)C(F)(F)C(F)(F)C(F)(F)C(F)(F)C(F)(F)C(F)(F)C(F)(F)C(F)(F)F
active: [1] 68.4 µM | [3] 83.1 µM | [4] 56.7 µM | [6] 76.3 µM | [7] 66.9 µM | [8] 68.8 µM | [9] 83.3 µM | [10] 90.6 µM | [12] 66.5 µM | [14] 71.5 µM | [16] 73.8 µM | [17] 85.3 µM | [18] 72.9 µM
inactive: [2] | [5] | [11] | [13] | [15] | [19]

C=CC(=O)OCCCCCC(C)C
active: [8] 108 µM | [9] 92.1 µM
not listed: [20]
inactive: all other assays above

CC12CC1(C)C(=O)N(c1cc(Cl)cc(Cl)c1)C2=O (stereo not given)
not listed: [20]
inactive: all other assays above

Oc1cccc2cccnc12
active: [1] 15.4 µM | [3] 2.29 µM | [7] 25.9 µM | [8] 1.59 µM | [9] 2.66 µM | [10] 16.9 µM | [12] 5.23 µM | [15] 18.8 µM | [17] 4.12 µM | [18] 3.1 µM
inactive: [2] | [4] | [5] | [6] | [11] | [13] | [14] | [16] | [19]

CC(=O)OC(c1ccccc1)C(Cl)(Cl)Cl (stereo not given)
inactive: [20]

O=c1[nH]c(=O)[nH]c(=O)[nH]1
active: [5] 61.3 µM | [11] 99.5 µM
not listed: [20]
inactive: all other assays above

Cn1sc(Cl)cc1=O
active: [3] 109 µM | [6] 117 µM | [7] 113 µM | [9] 104 µM | [10] 109 µM | [11] 120 µM | [12] 97.3 µM | [13] 135 µM | [14] 110 µM | [15] 111 µM | [17] 106 µM | [18] 163 µM
inactive: [1] | [2] | [4] | [5] | [8] | [16] | [19]

CC(C)(c1ccccc1)c1ccc(O)c(C(C)(C)c2ccccc2)c1
active: [2] 22 µM | [3] 28.1 µM | [5] 29.4 µM | [7] 40.8 µM | [9] 31.2 µM | [12] 29.8 µM | [14] 69.5 µM | [16] 134 µM | [18] 30.1 µM
not listed: [20]
inactive: all other assays above

O=C(O)C(Cl)(Cl)Cl
active: [3] 100 µM | [5] 101 µM | [6] 161 µM | [7] 165 µM | [8] 171 µM | [9] 110 µM | [12] 114 µM | [14] 106 µM | [18] 162 µM
inactive: [1] | [2] | [3] | [4] | [5] | [6] | [7] | [8] | [9] | [10] | [11] | [12] | [13] | [14] | [15] | [16] | [17] | [18] | [19]
